# From PubChem BioAssay AID602346 (Broad Institute, 2012)
# Among all 340,000 compounds or so, about 1,200 (0.35%) were called active. Only a selection was taken, and actives are over-represented in it overall. A number with no mark means an inactive call. Rule as the data show it: active = inhibition above about 50% (passing the limit was not always enough); inconclusive = no clear call, values can overlap the other calls; inactive = below about 31%.
# Assay: HIV Vif self-association inhibitors, primary screen, imaging, HEK293T, single point (AID 602346)
# Conditions: HEK293T cells, Vif self-association by quenched fluorescence, 24 h, at 7.49 µM, hits give high values
row,SMILES,inhibition
1,N#CC(=C1CCCC1)c1nc(-c2ccc(Cl)cc2)cs1,3%
2,O=C(c1ccc(N2CCCC2=O)cc1)N1CCN(c2ccc(C(F)(F)F)cc2[N+](=O)[O-])CC1,-4.95%
3,CC(CN1CCOCC1)OC(=O)c1ccc(Cl)cc1Cl (configuration not stated),4.38%
4,CC(C)N(C(=O)[C@H]1C[C@H](CC(=O)NCCC2=CCCCC2)C(=O)N2CCc3c([nH]c4cc(CCC(=O)N(C)C)ccc34)[C@]12C)C(C)C,0.666%
5,COc1ccc(C(C)(O)c2nc(-c3cc(F)cc(F)c3)cs2)cc1 (configuration not stated),-4.33%
6,O=C(Nc1ccc2oc(-c3ccc4ccccc4c3)nc2c1)c1cccs1,52.2% (active)
7,COc1ccc(/C(C)=N/NC(=O)c2ccc3nc[nH]c3c2)cc1,1.81%
8,O=C(CSCc1ccc(Br)cc1)Nc1ccc(S(=O)(=O)N2CCCCCC2)cc1,-7.79%
9,CC(=O)Nc1ccc(NC(=O)COc2ccccc2C(=O)Nc2cccc(Cl)c2Cl)cc1,146% (active)
10,C#CCN(C[C@@H]1[C@@H](OC(=O)NC2CC2)[C@@H](OC(=O)NC2CC2)Cn2c(=O)ccc(=O)n21)S(=O)(=O)c1ccc(C)cc1,-0.284%
11,NC(c1csc(NC(=O)Nc2ccccc2Oc2ccccc2)n1)c1ccccc1Cl (configuration not stated),-9.54%
12,Cc1nc2c(OCC(=O)C(C)(C)C)cccn2c1N(C)Cc1cccs1,-0.585%
13,CCCNC(=O)C1(C)CCN(Cc2ccc(Cl)c(Cl)c2)C1 (configuration not stated),3.78%
14,COc1ccc(-c2nn(-c3ccccc3)cc2C(=O)Nc2nccs2)cc1OC,52.9% (active)
15,Cc1cccc(CNC(=O)c2sc(=O)n(Cc3ccccc3C)c2C)c1,-3.32%
16,Cc1ccc2[nH]c(=O)c(-c3nc4c(C)cccn4c3NCc3ccco3)cc2c1,-12.9%
17,CCc1nc2c(OCc3ccc(Cl)cc3Cl)cccn2c1N(C)C(=O)C(C)C,-10.6%
18,CCOc1ccccc1NC(=O)Cn1nnc(C(=O)NCc2cccs2)c1N,62.1% (active)
19,O=C(NCc1nnnn1-c1ccc(Cl)cc1)c1ccc([N+](=O)[O-])o1,6.82%
20,COc1ccc(CC(NC(C)=O)C(=O)N2CCN(C(=O)Nc3cccc(Cl)c3)CC2)cc1OC (configuration not stated),50.1% (active)
21,CC1CCN(c2ccc3c(c2)S(=O)(=O)c2cc(C(=O)O)ccc2C3=O)CC1,-0.214%

row,SMILES,inhibition
1,COCOCCn1cc(CN2CCS(=O)(=O)N(Cc3ccc(-c4ccc(OC)cc4)cc3)C(CC(C)C)C2=O)nn1 (configuration not stated),1.43%
2,Cc1ccccc1Cn1c(C)c(C(=O)NCc2cccc(C(F)(F)F)c2)sc1=O,-7.14%
3,COc1ccc(-c2cc(-c3ccc(N)cc3)nc(N)c2C#N)cc1OC,-0.12%
4,N#C/C(=C1\CCCN1)c1nc(-c2ccccc2)cs1,61.4% (active)
5,O=C(NC(c1ccc(-c2ccccc2)cc1)c1cnccn1)C1CCN(CCOc2ccc(Cl)cc2Cl)CC1 (configuration not stated),4.85%
6,Cc1ccc(Cc2cnc(N)s2)o1,-1.08%
7,CC(C)(C)NC(=O)COC(=O)c1cc(Br)ccc1Cl,-3.23%
8,COC(=O)c1ccc(NCC(=O)c2ccccc2)cc1,3.71%
9,O=C1C=C(NS(=O)(=O)c2ccccc2)C(=O)c2ccccc21,5.11%
10,OC(c1cc(Cl)cc(Cl)c1)c1ncc(-c2ccccc2C(F)(F)F)[nH]1 (configuration not stated),7.62%
11,Cc1ccc(C)c(S(=O)(=O)Nc2cccc(-n3cnnn3)c2)c1,69.3% (active)
12,Cc1ccc(NC(=O)Cn2sc3ccccc3c2=O)cc1,4.93%
13,CCN(CC)S(=O)(=O)c1ccc2c3c(cccc13)C(=O)S2,-0.161%
14,N#Cc1c(N)n(CCOC(=O)c2ccc(Cl)cc2)c2nc3ccccc3nc12,-17.3%
15,COc1cccc(CNC(=O)c2nnn(CC(=O)Nc3cc(C)ccc3C)c2N)c1,9.65%
16,CCOC(=O)c1ccc(N/C(=N/S(=O)(=O)c2ccccc2)c2ccccc2)cc1,-4.64%
17,CC(=O)N(CC(O)CO)c1c(I)c(C(=O)NCC(O)CO)c(I)c(C(=O)NCC(O)CO)c1I (configuration not stated),62% (active)
18,Cc1cc(=O)oc2c3c(cc(OCC(=O)NCC(O)c4ccccc4)c12)OC(C)(C)CC3 (configuration not stated),-17%
19,COc1ccc(-c2nc3cc(C)ccn3c2NC2CCCCC2)cc1SC1CCCCC1,-0.392%
20,COc1ccc(OC)c(NC(=O)C2(C)CCN2C(=O)Cc2ccccc2)c1 (configuration not stated),2.75%
21,COc1ccc(C2CC(c3ccccc3)=NN2C(=O)c2ccc(Cl)c([N+](=O)[O-])c2)cc1 (configuration not stated),89.1% (active)
